Measurements published in PubChem BioAssay AID588778 (Southern Research Institute, 2011).
The campaign covered roughly 10,000 compounds. Fewer than 10 were called active. The rule behind the calls is not given here. The list is a sample of the results.

Assay: Vibrio cholerae motility inhibitors, OD read-out (AID 588778)
Conditions: stronger effect = higher value
[1] = measured here: bacterial viability at 10 ug/mL

Row | SMILES | inhibition (concentration not given here) | inhibition [1]
1 | O=C(Nc1cnccn1)c1cccs1 | 20.3% (inactive) | 10.6%
2 | CCOC(=O)N1CCN(C(=O)c2ccc(C#CC3(O)CCCCC3)cc2)CC1 | -17.2% (inactive) | -5.67%
3 | CC(C)N=C(NS(=O)(=O)c1ccccc1)c1ccccc1 | -3.11% (inactive) | -1.85%
4 | Cc1nc(NC(=O)c2c(F)c(F)c(F)c(F)c2F)ccc1I | 13% (inactive) | 0.675%
5 | COc1ccc2[nH]cc(CCNS(=O)(=O)Cc3ccccc3)c2c1 | 8.63% (inactive) | 0.04%
6 | O=C(NC(=S)NCc1ccccc1)C1CC1 | 12.4% (inactive) | 5.74%
7 | CC(NC(=O)c1ccco1)c1ccc(I)cc1 (stereo unspecified) | 15.8% (inactive) | 23.3%
8 | CSc1cccc(NC(=O)Cn2c(C)c(C=O)c3ccccc32)c1 | 20.7% (inactive) | 5.17%
9 | CC(C)(C)OC(=O)NNC(=O)Nc1ccccc1C(F)(F)F | 15.3% (inactive) | 31.8%
10 | O=C(O)c1ccc(NC(=O)c2ccc(Cl)cc2)c(NC(=O)c2ccc(Cl)cc2)c1 | -7.79% (inactive) | -2.21%
11 | N#Cc1cc2c(nc1SCC1(O)CCCc3ccccc31)CCCC2 (stereo unspecified) | 8.28% (inactive) | -3.11%
12 | COc1ccc(-c2csc3ncnc(Oc4cccc5cccnc45)c23)cc1 | -32.6% (inactive) | -9.37%
13 | COc1cccc2cc(C(=O)Nc3scc(-c4ccc(F)cc4)c3C(=O)OC(C)C)c(=O)oc12 | -22.6% (inactive) | -8.21%
14 | O=[N+]([O-])c1cccc(CN2CCC(N3CCCC3)CC2)c1 | -18.4% (inactive) | -10.2%
15 | NC(=O)C1(N2CCCCC2)CCN(C(=O)CSc2nc3ccccc3o2)CC1 | 4.33% (inactive) | -1.26%
16 | CCN(CC#CCCOC(C)=O)c1ccccc1 | -9.42% (inactive) | -8.17%
17 | O=C(NC(=S)Nc1ccc(Cl)cc1C(F)(F)F)c1ccccc1I | -7.41% (inactive) | -8.11%
18 | COc1cc(C=O)ccc1OC(=O)c1nsc(Cl)c1Cl | 2.31% (inactive) | 2.66%
19 | O=C(NCCSc1ccc(Cl)cc1)Nc1ccccc1 | 52.1% (inactive) | 14.4%
20 | Cc1ccc(F)c(NC(=O)CN2C(=O)CSc3ccccc32)c1 | 16.3% (inactive) | 13.8%
21 | CCCCCOc1ccc(NC(=O)C(=O)NCCN2CCOCC2)cc1 | -4.07% (inactive) | -7.64%
22 | COc1ccc(C(=O)N(Cc2ccc(C)o2)C2CCS(=O)(=O)C2)cc1Cl (stereo unspecified) | 1.9% (inactive) | 1.08%

Row | SMILES | inhibition (concentration not given here) | inhibition [1]
23 | Cc1nnc(SCC(=O)Nc2ccc(Cl)cn2)s1 | -2.25% (inactive) | -0.63%
24 | Cc1ccc(S(=O)(=O)Nc2ccc(C(=O)Nc3nccs3)cc2)cc1 | 4.81% (inactive) | -2.49%
25 | Cn1cnnc1SCC(=O)Nc1ccccn1 | 9.88% (inactive) | 31.7%
26 | Clc1ccc(Cc2nc(-c3cccnc3)no2)cc1 | 5.04% (inactive) | 0.075%
27 | CCOc1cc2c(cc1OCC)C(c1ccc(OC)c(OC)c1)N(c1ccc(C(=O)O)cc1)C(=O)C2 (stereo unspecified) | -8.01% (inactive) | -1.54%
28 | COc1ccc(Br)cc1CNCc1cccs1 | 84.4% (inactive) | 24.4%
29 | C=CCn1c2ccccc2c2nnc(SCC(=O)Nc3cc(C)on3)nc21 | -1.67% (inactive) | -8.05%
30 | CC1=C(C(=O)Nc2nc3ccccc3s2)C(c2ccc(F)cc2)C2=C(CCCC2=O)N1 (stereo unspecified) | -5.34% (inactive) | 0.795%
31 | CC(C)(NO)C(=O)c1ccc(Cl)cc1 | 1.66% (inactive) | -5.03%
32 | CC12CCC(C(=O)NCc3ccccc3Cl)(CC1=O)C2(C)C (stereo unspecified) | 7.42% (inactive) | -6.53%
33 | Cc1cc(NC(=O)COc2cc(C)c(Cl)c(C)c2)no1 | 3.92% (inactive) | -7.52%
34 | CCOc1ccc2ccccc2c1C(=O)NCc1cccs1 | 17.9% (inactive) | 2.9%
35 | O=C(CC1(c2ccc(Cl)cc2)C(=O)c2ccccc2C1=O)N1CCCCC1 | 16% (inactive) | -0.9%
36 | Cc1occc1C(=O)Nc1cc(=O)n(C)c(=O)n1C | 3.62% (inactive) | -1.31%
37 | Cc1c(C(=O)c2ccccc2)c(=O)n(C)c(=O)n1C | -8.62% (inactive) | 1.24%
38 | COc1ccc(OC)c(NC(=O)Cn2c(C)ccc2C)c1 | 5.31% (inactive) | 2.44%
39 | CC12CCC(C(=O)Nc3ccc(SC(F)F)cc3)(CC1=O)C2(C)C (stereo unspecified) | 7.67% (inactive) | 34.3%
40 | S=C(NCc1ccc(Cl)cc1)N1CCC2(CC1)OCCO2 | -10.1% (inactive) | -3.96%
41 | OCCNC(=S)NC1CCCCC1 | -10.2% (inactive) | -4.3%
42 | OCCNC/C=C/c1c(F)c(F)c(F)c(F)c1F | 8.12% (inactive) | 1.91%
43 | O=C(c1ccc(Sc2nnc(Cc3ccccc3)n2-c2ccccc2)c([N+](=O)[O-])c1)N1CCCC1 | -6.85% (inactive) | 7.99%
44 | COc1ccc(NC(=S)Nc2ccccc2OC(F)F)cc1OC | -38% (inactive) | -5%

Row | SMILES | inhibition (concentration not given here) | inhibition [1]
45 | Cc1ccc(OCc2nnc(SCC(=O)N3CCc4ccccc43)n2N)cc1C | -18.2% (inactive) | -12.3%
46 | C=C1C2(C(=O)Nc3nc4ccc(Br)cc4s3)CCC(C2)C1(C)C (stereo unspecified) | -2.38% (inactive) | -1.19%
47 | Cc1cc(Cl)c(OCCOCCn2cnc3ccccc3c2=O)c(Br)c1 | 4.18% (inactive) | -5.62%
48 | Cc1c(N2C(=O)C3C4C=CC(C5CC45)C3C2=O)c(=O)n(-c2ccccc2)n1C (stereo unspecified) | -7.28% (inactive) | -4.46%
49 | COc1ccc(NC(=S)N2CCCC2C(=O)N2CCCC2)cc1 (stereo unspecified) | 41.3% (inactive) | 7.73%
50 | CN(C)C(=O)c1ccccc1C(=O)N(C)C | -3.26% (inactive) | 34.3%
51 | C[C@@H](NC(=O)C1CCN(Cc2cccc(Cl)c2)CC1)c1ccccc1 | 19.5% (inactive) | 5.13%
52 | Cc1cccc(C(=O)Nc2ccc(I)cc2C(=O)N2CCCC2)c1 | -0.8% (inactive) | -1.35%
53 | C=CCn1c(SCC(=O)Nc2c(C)cc(I)cc2C)nnc1-c1ccco1 | 5% (inactive) | -2.52%
54 | COc1cccc(-c2cc(C(F)(F)F)n3ncc(C(=O)OC(C)C)c3n2)c1 | 14.1% (inactive) | 15.9%
55 | Cc1cc(Br)c(NC(=O)CSc2ccc(Cl)cc2)cc1C | -1.15% (inactive) | 5.67%
56 | COc1ccc(N(C)NC(=O)Cc2ccccc2)cc1 | 16.7% (inactive) | 4.27%
57 | O=C(CC(NCc1ccccn1)C(=O)O)Nc1ccc(Cl)cc1 (stereo unspecified) | 4.17% (inactive) | -9.2%
58 | COCc1cc(CN2CCCCC2)c(O)c2ncccc12 | 34% (inactive) | 5.26%
59 | COc1cc(C(=O)Nc2nnc(-c3sccc3C)s2)cc(OC)c1OC | -3.78% (inactive) | -6.72%
60 | OCC(CO)(CO)NCC(O)CN1c2ccccc2Sc2ccccc21 (stereo unspecified) | 3.65% (inactive) | -1.83%
61 | c1cncc(Nc2nc(-c3cccs3)cs2)c1 | 13.2% (inactive) | -2.87%
62 | COc1ccc(Cl)cc1NC(=S)Nc1cccc(C)n1 | -27.1% (inactive) | -16.2%
63 | COc1ccc(C(=O)Nc2ncccc2O)cc1 | 10.3% (inactive) | 2.51%
64 | S=C(NCc1ccco1)NNC(=S)Nc1ccc(Cl)cc1 | 13.3% (inactive) | 5.16%
65 | CCCC(=O)c1ccc(N2CCN(C(=O)c3ccccc3Br)CC2)c(F)c1 | 1.55% (inactive) | 4.06%
66 | COC(=O)C1=CN(c2ccc(F)c(F)c2)C=C(C(=O)OC)C1c1cc(OC)ccc1OC | -1.54% (inactive) | -3.16%

Row | SMILES | inhibition (concentration not given here) | inhibition [1]
67 | Cc1sc(NCc2cc(Cl)ccc2O)nc1-c1ccc(F)cc1 | 14% (inactive) | -2.93%
68 | O=C(Oc1ccc(Cl)cc1Br)c1ccc(F)cc1 | -4.46% (inactive) | -5.02%
69 | COc1c(S(=O)(=O)N2CCCN(S(=O)(=O)c3ccc(Cl)c(Cl)c3OC)CC2)ccc(Cl)c1Cl | 8.96% (inactive) | 22.4%
70 | COc1cc(NC(=O)CS)cc(OC)c1 | -28.8% (inactive) | -11%
71 | CC(CCc1ccccc1)NC(=O)c1cccnc1 (stereo unspecified) | 14.2% (inactive) | -1.57%
72 | CCOc1ccc(-n2nc3ccc(NC(=S)NC(=O)CC)cc3n2)cc1 | -22.2% (inactive) | -6.24%
73 | CC1(C)CC(=O)C2=C(C1)NC(Nc1nc3ccccc3s1)=NC21C(=O)Nc2ccccc21 (stereo unspecified) | 5.23% (inactive) | -0.54%
74 | O=C(CCC(=O)Nc1ccccc1Cl)NNC(=S)NCc1ccco1 | 7.34% (inactive) | 30.6%
75 | O=C(CCCOc1ccc(Cl)cc1Cl)N1CCN(Cc2ccc3c(c2)OCO3)CC1 | 15.4% (inactive) | 5.35%
76 | CCc1[nH]nc2c1C1(CN3CCC1CC3)C(C#N)=C(N)O2 (stereo unspecified) | -3.07% (inactive) | -0.3%
77 | CCN1C(=O)Cc2cc(S(N)(=O)=O)ccc21 | 13.3% (inactive) | 0.76%
78 | O=C(NCCc1ccccc1)c1ccc(CNS(=O)(=O)c2cccc(Cl)c2)cc1 | -4.41% (inactive) | -10.6%
79 | Cc1ccc(NC(NC=O)C(Cl)(Cl)Cl)c(C)c1 (stereo unspecified) | 1.46% (inactive) | 2.8%
80 | CCc1cc(C(=O)OC)c(NC(=O)c2cc(Br)cs2)s1 | 6.03% (inactive) | 1.94%
81 | Cc1cccc(C)c1N1CCN(C(=O)N2CCCCC2)CC1 | 8.63% (inactive) | -4.82%
82 | COc1ccc(-c2csc3ncnc(SCc4c(C)noc4C)c23)cc1 | 24.7% (inactive) | 4.67%
83 | Cc1cc2ccccc2n2c(SCC(=O)c3ccc4c(c3)OCCO4)nnc12 | 0.44% (inactive) | -5.11%
84 | O=C(c1cccs1)N1C(=O)c2cccc3c(S(=O)(=O)N4CCCC4)ccc1c23 | 11.6% (inactive) | -0.47%
85 | CCSc1nnc(NC(=O)c2csc3ccccc23)s1 | -5.35% (inactive) | -4.62%
86 | COc1cc(SC)ccc1C(=O)Nc1cccc(C(F)(F)F)c1 | 0.295% (inactive) | -4.94%
87 | CCOC(=O)c1nnc2ccnn2c1N | -20.5% (inactive) | -4.37%
88 | Cc1csc(NC(=O)CSc2nc3c(c(C(F)(F)F)c2C#N)CCC3)n1 | 4.09% (inactive) | 1.86%
